From ChEMBL document CHEMBL4808148, “HDAC6 screening dataset using tau-based substrate in an enzymatic assay yields selective inhibitors and activators” (2021)
Out of some 5,600 compounds screened, about 390 (7%) showed an effect of 50% or more. For the sample, strong results were picked, then their nearest neighbours and some compounds at random. Residues, ends and D or L forms follow the SMILES beside them.

These molecules were tested against T1, Protein deacetylase HDAC6 (Homo sapiens) (UniProt Q9UBN7). Details: at 10 µM.
T1 sequence (whole entry): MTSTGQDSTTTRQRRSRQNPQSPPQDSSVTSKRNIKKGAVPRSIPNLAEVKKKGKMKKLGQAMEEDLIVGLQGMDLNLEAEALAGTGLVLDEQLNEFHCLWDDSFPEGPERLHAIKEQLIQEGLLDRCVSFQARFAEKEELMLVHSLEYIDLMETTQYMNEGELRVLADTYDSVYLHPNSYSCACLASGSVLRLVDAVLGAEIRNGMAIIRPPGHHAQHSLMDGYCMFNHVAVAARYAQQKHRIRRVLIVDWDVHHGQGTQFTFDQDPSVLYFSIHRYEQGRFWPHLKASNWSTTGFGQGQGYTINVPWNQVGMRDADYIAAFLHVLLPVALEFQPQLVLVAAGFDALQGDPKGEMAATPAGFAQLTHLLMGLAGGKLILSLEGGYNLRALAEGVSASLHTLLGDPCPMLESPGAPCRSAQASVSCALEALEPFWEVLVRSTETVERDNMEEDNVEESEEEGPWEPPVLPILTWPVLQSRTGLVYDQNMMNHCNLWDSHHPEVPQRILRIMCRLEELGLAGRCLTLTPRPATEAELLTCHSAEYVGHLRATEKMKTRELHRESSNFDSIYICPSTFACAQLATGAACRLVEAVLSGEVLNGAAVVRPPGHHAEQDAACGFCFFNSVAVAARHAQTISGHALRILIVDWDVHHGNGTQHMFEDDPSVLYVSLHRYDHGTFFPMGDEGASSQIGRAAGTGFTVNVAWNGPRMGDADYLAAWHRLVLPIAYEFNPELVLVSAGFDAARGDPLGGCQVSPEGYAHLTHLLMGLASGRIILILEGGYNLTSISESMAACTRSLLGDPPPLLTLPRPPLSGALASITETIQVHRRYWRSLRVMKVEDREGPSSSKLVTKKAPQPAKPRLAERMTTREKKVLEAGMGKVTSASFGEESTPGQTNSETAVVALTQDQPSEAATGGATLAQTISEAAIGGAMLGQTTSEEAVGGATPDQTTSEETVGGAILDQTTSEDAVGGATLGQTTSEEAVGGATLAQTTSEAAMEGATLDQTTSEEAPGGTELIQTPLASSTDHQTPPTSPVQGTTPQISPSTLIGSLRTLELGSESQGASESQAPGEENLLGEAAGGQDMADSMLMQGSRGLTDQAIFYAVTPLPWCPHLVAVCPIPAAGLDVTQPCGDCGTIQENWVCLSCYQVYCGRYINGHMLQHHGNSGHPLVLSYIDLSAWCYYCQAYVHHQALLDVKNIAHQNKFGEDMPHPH

SMILES	inhibition
CC(C)(C)NC(=O)[C@@H]1C[C@@H]2CCCC[C@@H]2CN1C[C@@H](O)[C@H](Cc1ccccc1)NC(=O)[C@H](CC(N)=O)NC(=O)c1ccc2ccccc2n1	2.2%
O=C(O)C1CN(Cc2ccc(-c3nc4cc(Cc5ccccc5F)ccc4s3)c(F)c2)C1	12.2%
O=C(c1c(O)nc2cc(Cl)ccc2c1O)C1CC1	-2.41%
Cc1cnc(NC(=O)Nc2cc(Br)c(C)cc2OC[C@@H]2CNCCO2)cn1	-8.01%
CC(C)(C)c1ccc(NC(=O)N2CCN(c3ncccc3Cl)CC2)cc1	24.7%
O=S(=O)(O)c1ccc2[nH]c(-c3ccccc3)nc2c1	84.1%
CC(O)(C(=O)Nc1ccc(S(=O)(=O)c2ccccc2)cc1)C(F)(F)F (configuration not stated)	8.38%
Cc1cn([C@H]2C=C[C@@H](CO)O2)c(=O)[nH]c1=O	102%
Cc1ccccc1C(=O)c1ccc(Nc2ccc(Br)cc2N)cc1Cl	3.48%
Cc1ccc(F)c(NC(=O)Nc2ccc(-c3cccc4[nH]nc(N)c34)cc2)c1	94.5%
Cc1cc(-c2ccc(CC(=O)Nc3ccc(-c4cccnc4)cc3)cc2)ccn1	37.6%
CC(=O)OCC(=O)NCCCOc1cccc(CN2CCCCC2)c1	14.5%
NCC(=O)N[C@@H](CCC(N)=O)C(=O)O (H-Gly-Gln-OH)	29.1%
CCc1cc(-c2[nH]nc(C)c2-c2ccc3c(c2)OCCO3)c(O)cc1O	8.29%
O=C(O)c1cc(-c2ccccc2)nc2ccccc12	16.3%
COc1ccc(S(=O)(=O)N2c3ccc(Cl)cc3[C@](O)(c3ccccc3Cl)[C@@H]2C(=O)N2CCC[C@H]2C(N)=O)cc1OC	-7.22%
COC(=O)Nc1nc2cc(C(=O)c3ccc(F)cc3)ccc2[nH]1	1.02%
CN(N=O)C(=O)N[C@@H](C=O)[C@@H](O)[C@H](O)[C@H](O)CO	-1.89%
C[C@H](NCc1ccc(OCc2cccc(F)c2)cc1)C(N)=O	83.6%
O=C(N[C@@H](Cc1c[nH]c2ccccc12)C(=O)O)c1ccc(Cl)cc1	21.4%
O=C(Nc1cccc2c(=O)cc(-c3nnn[nH]3)oc12)c1ccc(OCCCCc2ccccc2)cc1	9.45%
CN([C@@H](Cc1ccc(OS(=O)(=O)c2cccc3cnccc23)cc1)C(=O)N1CCN(c2ccccc2)CC1)S(=O)(=O)c1cccc2cnccc12	-4.11%

SMILES	inhibition
CS(=O)(=O)c1ccc([C@@H](CC2CCCC2)C(=O)Nc2nccs2)cc1	-9.75%
Nc1ccn([C@@H]2O[C@H](CO)[C@@H](O)C2(F)F)c(=O)n1	-4.87%
Cc1c(F)cc(C(=O)NC2CC2)cc1-c1ccc(C(=O)NCC(C)(C)C)cn1	-6.14%
O=c1n(CC2CO2)c(=O)n(CC2CO2)c(=O)n1CC1CO1 (configuration not stated)	21.5%
Cc1c(C(=O)NN2CCOCC2)nn(-c2ccc(Cl)cc2Cl)c1-c1ccc(I)cc1	0.27%
N#C/C(=C\c1ccc(O)c(O)c1)C(=O)Nc1ccccc1	89%
COc1cc(C[C@H]2c3cc(OC)c(OC)cc3CCN2C)c(Oc2cc3c(cc2OC)-c2c(OC)c(OC)cc4c2[C@H](C3)N(C)CC4)cc1OC	33.6%
COc1cc([C@H]2Oc3cc([C@H]4Oc5cc(O)cc(O)c5C(=O)[C@@H]4O)ccc3O[C@@H]2CO)ccc1O	15.7%
CCCCOc1cc(C(=O)OCCN(CC)CC)ccc1N	16.8%
Cn1c(=O)n(-c2ccc(C(C)(C)C#N)cc2)c2c3cc(-c4cnc5ccccc5c4)ccc3ncc21	-9.93%
O=C(Nc1ccc(C(=O)O)c(O)c1)c1ccccc1	68.6%
Cc1nc2ccc(Oc3ccc(F)cc3)cc2c(=O)n1C[C@H]1CCCN(C(C)C)C1	7.87%
Cc1cccc(/C=C/c2ccccc2)n1	100%
COc1cnc(-n2cnc(C)n2)c2[nH]cc(C(=O)C(=O)N3CCN(C(=O)c4ccccc4)CC3)c12	12.8%
CN1CCN(c2ccc(/C=C(\C#N)c3ccccc3Br)cc2)CC1	-8.48%
OCc1c[nH]c2ccccc12	2.93%
CN1CCc2c(c3ccccc3n2Cc2ccc(C(=O)NO)cc2)C1	101%
COc1cc(NS(C)(=O)=O)ccc1Nc1c2ccccc2nc2ccccc12	76.6%
CCn1c(-c2nonc2N)nc2cnc(Oc3cccc(NC(=O)c4ccc(OCCN5CCOCC5)cc4)c3)cc21	7.09%
COc1cc(C(=S)N2CCOCC2)cc(OC)c1OC	14.8%
Fc1ccc(CNc2ncnc3ccc(F)cc23)cc1	-3.85%
Nc1nc2c(cnn2CCc2ccccc2)c2nc(-c3ccco3)nn12	61.6%

SMILES	inhibition
C[C@@H]1CN(Cc2ncccn2)C[C@H]1c1nc2c(cnn2C2CCOCC2)c(=O)[nH]1	-2.24%
Nc1nc(Nc2ccccc2)nc2c1ncn2[C@@H]1O[C@H](CO)[C@@H](O)[C@H]1O	-2.75%
O=C(Nc1ccc(O)cc1)c1ccccc1O	85.3%
COc1ccc(-c2ccc(=N)n(CCCC(=O)O)n2)cc1	8.71%
Cn1c(-c2ccccc2)nnc1S(C)(=O)=O	36%
Nc1ncnc2c1ncn2[C@@H]1O[C@H](C[C@@H](N)CC[C@H](N)C(=O)O)[C@@H](O)[C@H]1O	-9.09%
Cc1cc(O)c(C(=O)N[C@@H](C(=O)N[C@@H]2C(=O)N3C(C(=O)O)=C(CSc4nnnn4C)CS[C@H]23)c2ccc(O)cc2)cn1	29%
CCCCCCCCCCCCCC(=O)OC(C)C	30.5%
Clc1cc(Cl)c(OCC#CI)cc1Cl	4.74%
Cc1nc2ccc(NC(=O)Nc3ccnc4cccnc34)cc2o1	76%
O=C1NCCc2[nH]c(-c3ccncc3)cc21	-2.78%
COc1cc(O)c2c(c1)C(=O)c1cc(C)cc(O)c1C2=O	24.3%
O=C(O)CCc1nc2ccccc2[nH]1	10.6%
CN1CCN(CC/C=C2/c3ccccc3Sc3ccc(S(=O)(=O)N(C)C)cc32)CC1	30.4%
CN(C)CCOC1=Cc2ccccc2Sc2ccc(Cl)cc21	96.6%
Cc1cc(C(=O)Nc2nc3cccc(Cl)c3n2[C@@H]2CCCCN(C(=O)/C=C/CN(C)C)C2)ccn1	-3.32%
c1cc(-c2sc(-c3ccncc3)c(-c3ccncc3)c2-c2ccncc2)ccn1	17%
CN[C@@H](C)[C@H]1[C@H](O)C[C@@]2(C)[C@@H]3CC[C@H]4C(C)(C)[C@@H](NC)CC[C@@]45C[C@@]35CC[C@]12C	-3.38%
O=C(N/N=C/c1ccccc1O)c1ccccc1O	98.6%
C=CC(C)(C)c1cc(/C=C/C(=O)c2ccc(O)cc2)c(OC)cc1O	75.1%
O=C1NC(=O)/C(=C/c2ccc(-c3ccc(F)cc3O)o2)S1	90.4%
CC(=O)/N=c1/[nH]c(C)c(-c2ccc(Cl)c(S(=O)(=O)NCCO)c2)s1	23.4%

SMILES	inhibition
CC(C)NC(=O)COc1cccc(-c2nc(Nc3ccc4[nH]ncc4c3)c3ccccc3n2)c1	4.77%
CN(C(=O)CCCOc1ccc2[nH]c(=O)ccc2c1)C1CCCCC1	-1.06%
COc1ccc(C(=O)NCc2ccc(OCCN(C)C)cc2)cc1OC	1.13%
CCOc1cc(C(=O)Nc2ccc(Cl)c(-c3nc4ccccc4[nH]3)c2)cc(OCC)c1OCC	11.9%
Cc1c(-c2ccccc2F)[nH]c(N)c1C#N	28.6%
O=c1sn(-c2cccc3ccccc23)c(=O)n1Cc1ccccc1	83.4%
Cc1cc(C)c2nc(-c3ccccn3)cc(C(=O)Nc3ccc(S(=O)(=O)Nc4onc(C)c4C)cc3)c2c1	-6.66%
COc1cc2nc(N3CCN(C(=O)C4COc5ccccc5O4)CC3)nc(N)c2cc1OC (configuration not stated)	6.59%
C#Cc1cccc(Nc2ncnc3cc(OC)c(OCCCCCCC(=O)NO)cc23)c1	101%
Nc1nc(O)c2c(n1)NCC(CNc1ccc(C(=O)N[C@@H](CCC(=O)O)C(=O)O)cc1)N2 (some centres not stated)	-7.59%
N[C@@]1(C(=O)O)CC[C@H]2[C@H](C(=O)O)[C@H]21	5.51%
C[C@H]1CN(C[C@H](Cc2ccccc2)C(=O)NCC(=O)O)CC[C@@]1(C)c1cccc(O)c1	72.7%
COC(=O)N[C@H](C(=O)N1CCC[C@H]1C(=O)Nc1ccc([C@@H]2CC[C@@H](c3ccc(NC(=O)[C@@H]4CCCN4C(=O)[C@@H](NC(=O)OC)C(C)C)cc3)N2c2ccc(C(C)(C)C)cc2)cc1)C(C)C	18.8%
CC(C)C[C@H](NC(=O)[C@@H](COC(C)(C)C)NC(=O)[C@H](Cc1ccc(O)cc1)NC(=O)[C@H](CO)NC(=O)[C@H](Cc1c[nH]c2ccccc12)NC(=O)[C@H](Cc1cnc[nH]1)NC(=O)[C@@H]1CCC(=O)N1)C(=O)N[C@@H](CCCNC(=N)N)C(=O)N1CCC[C@H]1C(=O)NNC(N)=O	7.12%
O=C(O)CCCc1ccccc1	15.3%
COC(=O)Nc1ccc(-c2nc(N3CCOCC3)c3cnn(C4CCN(Cc5cccnc5)CC4)c3n2)cc1	-1.91%
COc1cc2c(cc1OC)C(c1ccc(N)cc1)=NNC(=O)C2	-3.23%
CC1CCN(C(c2ccc(F)cc2)c2ccc(C(C)C(=O)O)cc2-c2ccc(C(F)(F)F)cc2)CC1 (configuration not stated)	27.9%
O=C(c1ccc(F)cc1)N1CCC[C@H](c2nc(-c3ccc(F)cc3)no2)C1	10.8%
O=C1OC(OC(=O)c2cccnc2Nc2cccc(C(F)(F)F)c2)c2ccccc21 (configuration not stated)	4.26%
Cc1csc2c(N[C@@H](C)CN3CCN(S(=O)(=O)c4ccc(Cl)c(Cl)c4)CC3)ncnc12	7.29%
